Calls of active or inactive are those of the source.
What was measured:
[1] = optical density shifts of acrAB sulA E. coli – strain DRC41, OD650, 48 h, E. coli filamentation inducer project, primary screen (AID 1152); conditions: higher = more signal, called active from +8 up or from −8 down;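 note: E. coli MC1000 strain DRC41 lacking acrAB efflux pump and sulA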
[2] = probe aLefty1 binding on compound microarray – biochemical, small-molecule microarray, 635/667 nm fluorescence, primary screen (AID 1153); conditions: higher = more signal;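 note: score merges spot fluorescence with signal-to-noise ratio from the scanned slide images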
[3] = plasmodial surface anion channel blockers, osmotic lysis – cell-based, P. falciparum Indochina, OD700, 1 h, primary screen (AID 1154); conditions: P. falciparum Indochina infected RBC osmotic lysis, higher = more signal, called active from +8 up or from −8 down
[4] = plasmodial surface anion channel blockers, osmotic lysis – cell-based, P. falciparum Indochina, OD700, 2 h, primary screen (AID 1155);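 note: lysis reports solute entry through the parasite surface anion channel PSAC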; conditions: P. falciparum Indochina infected erythrocytes, higher = more signal, called active from +8 up or from −8 down
[5] = changes in parasitized red cell lysis, either direction – P. falciparum Indochina, OD700, 3 h, PSAC antagonist project, primary screen (AID 1156); conditions: P. falciparum-infected erythrocytes, osmotic lysis, higher = more signal, called active from +8 up or from −8 down
[6] = plasmodial surface anion channel blockers, osmotic lysis – cell-based, P. falciparum Indochina, OD700, 18 h, primary screen (AID 1157); conditions: P. falciparum Indochina infected erythrocytes, osmotic lysis OD700, 18 h; higher = more signal, called active from +8 up or from −8 down
[7] = S6 kinase pathway phospho-S6 level changes – cell-based, A549, cytoblot, luminescence, serum-stimulated, primary screen (AID 1158); conditions: 5 h, higher = more signal;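 note: serum-stimulated A549 lung adenocarcinoma cells; signal is phosphorylated S6 detected by cytoblot immunostaining with HRP secondary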
[8] = target: NADPH oxidase 2 (Homo sapiens) (UniProt P04839); test: compounds shifting NOX2 Amplex Red fluorescence – cell-based, HEK293-NOX2, PMA-stimulated, NOX inhibitor project, primary screen (AID 1159); conditions: 45 min, higher = more signal, called active from +8 up or from −8 down; note: test concentration not given here
NADPH oxidase 2 (Homo sapiens), sequence (P04839 whole entry, looked up): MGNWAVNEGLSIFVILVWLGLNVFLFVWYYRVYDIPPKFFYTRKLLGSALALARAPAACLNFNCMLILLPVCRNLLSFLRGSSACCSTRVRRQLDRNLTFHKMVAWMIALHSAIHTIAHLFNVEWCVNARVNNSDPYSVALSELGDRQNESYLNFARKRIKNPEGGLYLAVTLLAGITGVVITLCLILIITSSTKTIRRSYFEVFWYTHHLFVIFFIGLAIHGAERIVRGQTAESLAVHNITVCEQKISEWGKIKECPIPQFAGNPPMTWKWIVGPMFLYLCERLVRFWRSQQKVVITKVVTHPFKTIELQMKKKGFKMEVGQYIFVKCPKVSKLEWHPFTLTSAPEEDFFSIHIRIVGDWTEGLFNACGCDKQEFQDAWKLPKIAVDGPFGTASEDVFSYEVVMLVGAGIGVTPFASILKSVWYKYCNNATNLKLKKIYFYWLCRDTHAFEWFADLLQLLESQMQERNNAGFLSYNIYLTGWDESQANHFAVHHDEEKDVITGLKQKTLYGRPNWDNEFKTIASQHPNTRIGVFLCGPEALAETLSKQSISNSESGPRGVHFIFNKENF

[9] = target: NADPH oxidase 4 (Homo sapiens) (UniProt Q9NPH5); test: compounds shifting NOX4 Amplex Red fluorescence – cell-based, HEK293-NOX4, tetracycline-induced, NOX inhibitor project, primary screen (AID 1160); conditions: HEK293-NOX4, Amplex Red H2O2 fluorescence, 45 min; higher = more signal, called active from +8 up or from −8 down
NADPH oxidase 4 (Homo sapiens), sequence (Q9NPH5 whole entry, looked up): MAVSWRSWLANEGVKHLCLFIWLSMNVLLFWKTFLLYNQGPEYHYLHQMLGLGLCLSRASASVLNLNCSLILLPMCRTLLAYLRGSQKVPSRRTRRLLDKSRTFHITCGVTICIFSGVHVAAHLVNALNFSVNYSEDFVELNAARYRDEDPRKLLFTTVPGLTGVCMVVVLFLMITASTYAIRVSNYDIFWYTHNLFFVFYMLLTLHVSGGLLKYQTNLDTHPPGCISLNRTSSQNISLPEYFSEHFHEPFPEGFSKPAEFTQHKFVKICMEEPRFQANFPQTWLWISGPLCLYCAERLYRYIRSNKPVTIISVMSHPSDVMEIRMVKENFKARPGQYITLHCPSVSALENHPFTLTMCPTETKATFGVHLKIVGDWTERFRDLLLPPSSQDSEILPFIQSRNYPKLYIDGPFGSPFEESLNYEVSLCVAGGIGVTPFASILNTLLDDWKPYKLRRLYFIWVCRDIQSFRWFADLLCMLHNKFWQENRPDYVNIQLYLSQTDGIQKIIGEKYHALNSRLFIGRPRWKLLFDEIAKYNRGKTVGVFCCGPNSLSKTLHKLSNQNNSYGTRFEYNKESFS

[10] = target: NADPH oxidase 5 (Homo sapiens) (UniProt Q96PH1); test: compounds shifting NOX5 Amplex Red fluorescence – cell-based, HEK293-NOX5, NOX inhibitor project, primary screen (AID 1161); conditions: HEK293-NOX5, ionomycin, 45 min, higher = more signal
NADPH oxidase 5 (Homo sapiens), sequence (Q96PH1 whole entry, looked up): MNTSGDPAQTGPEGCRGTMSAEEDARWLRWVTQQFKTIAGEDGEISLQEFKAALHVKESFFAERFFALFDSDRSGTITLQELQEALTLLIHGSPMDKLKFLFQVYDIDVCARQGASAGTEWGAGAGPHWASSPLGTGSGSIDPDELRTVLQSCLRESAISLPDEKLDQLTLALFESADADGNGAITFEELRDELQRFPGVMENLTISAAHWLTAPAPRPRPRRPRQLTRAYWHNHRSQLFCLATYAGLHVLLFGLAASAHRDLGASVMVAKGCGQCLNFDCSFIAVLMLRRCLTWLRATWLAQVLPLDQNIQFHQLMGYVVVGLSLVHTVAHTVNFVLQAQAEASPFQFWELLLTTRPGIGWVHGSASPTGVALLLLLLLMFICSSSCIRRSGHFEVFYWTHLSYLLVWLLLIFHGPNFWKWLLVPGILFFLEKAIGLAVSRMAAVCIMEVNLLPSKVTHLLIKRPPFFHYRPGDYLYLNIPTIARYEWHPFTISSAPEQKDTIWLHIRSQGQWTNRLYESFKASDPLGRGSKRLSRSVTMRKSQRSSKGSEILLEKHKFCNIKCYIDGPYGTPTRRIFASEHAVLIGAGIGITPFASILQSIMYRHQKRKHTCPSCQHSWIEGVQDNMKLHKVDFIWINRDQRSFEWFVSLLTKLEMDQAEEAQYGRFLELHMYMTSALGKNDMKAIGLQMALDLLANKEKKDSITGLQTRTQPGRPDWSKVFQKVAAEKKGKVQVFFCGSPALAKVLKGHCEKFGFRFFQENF

Compound	z-score [1]	composite z-score [2]	z-score [3]	z-score [4]	z-score [5]	z-score [6]	z-score [7]	z-score [8]	z-score [9]	z-score [10]
COc1ccc([Si](C)(C)[C@H]2[C@H](CCO)O[C@@]3(C(=O)N(Cc4cccc(N5C(=O)c6cccc7cccc5c67)c4)c4ccccc43)[C@@H]2C)cc1	0.0084 (inactive)	-0.012	1.54 (inactive)	2.2 (inactive)	0.712 (inactive)	1.31 (inactive)	1.26	-0.139 (inactive)	0.61 (inactive)	1.6
COC(=O)c1c(CC[C@@H](CO)NC(=O)Nc2ncn[nH]2)oc(C(=O)Cc2ccccc2)c1C(=O)OC	-0.862 (inactive)	0.0751	0.658 (inactive)	0.22 (inactive)	-0.641 (inactive)	0.0651 (inactive)	0.0642	-1.16 (inactive)	-0.331 (inactive)	-0.53
Cc1ccc(N2C(=O)c3ccccc3[C@@H](C(=O)NC(C)C)[C@@H]2c2ccc(CO)cc2)nc1	0.358 (inactive)	-0.641	2.41 (inactive)	0.474 (inactive)	0.884 (inactive)	0.596 (inactive)	0.45	0.0802 (inactive)	-1.16 (inactive)	-2.61
CCN(CC)c1ccc(N2CC=CC34O[C@@H]5/C=C\CCC(C)OC(=O)C5[C@H]3C(=O)N(CCCCCCO)[C@@H]4C2=O)cc1 (stereo not given in full)	0.699 (inactive)	-0.464	-0.37 (inactive)	0.0486 (inactive)	-0.383 (inactive)	0.33 (inactive)	1.35	-0.315 (inactive)	-0.0195 (inactive)	0.813
[N-]=[N+]=NCc1ccccc1[C@@H]1OC(c2ccc(OCCCO)cc2)=N[C@]1(Cc1ccccc1)C(=O)O	-0.235 (inactive)	0.0429	15.6 (active)	2.07 (inactive)	-0.143 (inactive)	0.786 (inactive)	-0.117	0.174 (inactive)	1.1 (inactive)	1.74
CCN(CC)c1ccc(N2CC=CC34O[C@@H]5C=CCOC(=O)[C@@H]5[C@H]3C(=O)N(CCCCCO)[C@@H]4C2=O)cc1 (stereo not given in full)	0.825 (inactive)	0.271	1.29 (inactive)	0.172 (inactive)	1.36 (inactive)	0.113 (inactive)	-0.491	0.766 (inactive)	0.449 (inactive)	1.67
COc1ccc([Si](C)(C)[C@H]2[C@H](CCO)O[C@@]3(C(=O)N(Cc4ccccc4)c4ccc(N5C(=O)COc6ccccc65)cc43)[C@@H]2C)cc1	0.592 (inactive)	0.167	5.33 (inactive)	2.16 (inactive)	1.3 (inactive)	1.65 (inactive)	2.08	-1.74 (inactive)	1.53 (inactive)	0.595
O=C1C2C=CC(C(O)C3CC=CCC3)N(n3cnnc3)C2C(=O)N1Cc1ccccc1 (stereo not given)	-1.37 (inactive)	0.0455	1.36 (inactive)	0.585 (inactive)	0.576 (inactive)	0.388 (inactive)	-0.792	-0.621 (inactive)	-1.61 (inactive)	-1.34
CC(=O)N1Cc2ccccc2C[C@@]2(N=C(c3ccc(OCCCO)cc3)O[C@H]2c2ccccc2)C1=O	1.6 (inactive)	1.29	24.1 (active)	8.42 (active)	2.76 (inactive)	0.944 (inactive)	2.14	-4.15 (inactive)	0.144 (inactive)	-2.86
CCOC(=O)C[C@H]1[C@H](OC(=O)c2ccc(C(=O)c3ccccc3)cc2)[C@@H](NC(=O)c2ccc3ccccc3n2)c2cc(OCCCO)ccc2N1C(=O)c1ccc2ccccc2n1	1.14 (inactive)	0.464	5.2 (inactive)	1.1 (inactive)	-0.327 (inactive)	0.579 (inactive)	0.495	-0.0371 (inactive)	0.532 (inactive)	1.03
C=CCC(OC(C)=O)[C@@H]1[C@@H](N(Cc2ccc(-c3cccc(C(F)(F)F)c3)o2)C(=O)c2ccc(C)cc2)c2cc(OCCCO)ccc2N1C(=O)c1ccc2ccccc2n1 (stereo not given in full)	1.55 (inactive)	0.235	1.97 (inactive)	0.435 (inactive)	-0.225 (inactive)	0.0644 (inactive)	-0.218	-0.0312 (inactive)	0.95 (inactive)	2.06
C[N+](C)(C)CCCC[C@@H]1NC(=O)[C@@H]2C[C@H](C(=O)NCCCCCCNC(=O)CS)[C@H](c3cccc(OCCO)c3)N2C1=O	-0.0169 (inactive)	-0.012	5.87 (inactive)	1.39 (inactive)	-0.293 (inactive)	0.644 (inactive)	0.133	1.85 (inactive)	1.12 (inactive)	1.45
O=C(NCc1ccccc1)[C@@H]1c2ccccc2C(=O)N(C2CCCCC2)[C@H]1c1ccc(CO)cc1	-0.246 (inactive)	-0.458	2.67 (inactive)	0.0744 (inactive)	0.473 (inactive)	0.475 (inactive)	-0.127	-0.245 (inactive)	0.684 (inactive)	0.725
O=c1cccc(-c2ccc3ccccc3c2)o1	0.62 (inactive)	-0.0035	25.4 (active)	10 (active)	-1.71 (inactive)	1.1 (inactive)	-0.38	-0.415 (inactive)	-4.41 (inactive)	-1.19
O=C(N1CCCCC1)[C@]1(CCS(=O)(=O)c2ccccc2)N=C(c2ccc(OCCCO)cc2)O[C@@H]1c1ccccc1	-0.725 (inactive)	1.17	27.2 (active)	19.5 (active)	2.02 (inactive)	-0.192 (inactive)	1.54	-2.96 (inactive)	-1.7 (inactive)	-1.94
CCCNC(=O)[C@@]1(c2ccc([N+](=O)[O-])cc2)CC(=O)N(CC23CC4CC(CC(C4)C2)C3)[C@@H]1c1ccc(CO)cc1I	0.0121 (inactive)	0.181	26 (active)	13.3 (active)	1.82 (inactive)	1.87 (inactive)	-0.151	1.15 (inactive)	-0.037 (inactive)	2.21
CCCCCCC#C[Si](O[C@H](c1ccccc1)c1cn([C@H](C)c2ccccc2)nn1)(C(C)C)C(C)C	2.21 (inactive)	-0.234	1.18 (inactive)	-0.0458 (inactive)	-0.0391 (inactive)	-0.0352 (inactive)	0.138	0.054 (inactive)	-0.749 (inactive)	0.268
C=C(CCCC)C(=O)CC[C@H](OC(C)=O)c1ccc(CO)o1	0.33 (inactive)	0.929	2.26 (inactive)	-0.43 (inactive)	0.25 (inactive)	-1.8 (inactive)	0.612	0.184 (inactive)	0.209 (inactive)	-1.32
CN1C(=O)C2C=CC(C(O)C3=C[C@H]4C[C@@H](C3)C4(C)C)N(Nc3ccc([N+](=O)[O-])cc3[N+](=O)[O-])C2C1=O (stereo not given in full)	-0.794 (inactive)	0.271	3.59 (inactive)	1.27 (inactive)	1.06 (inactive)	1.05 (inactive)	-0.456	0.0656 (inactive)	-0.0391 (inactive)	-1.2
C=CCOC(=O)[C@H]1[C@@H]2C(=O)O[C@@H](c3ccccc3)[C@@H](c3ccccc3)N2[C@@H](c2ccc(OCCOC(=O)[C@@H]3C[C@@H]4C(=O)NCC(=O)N4[C@@H]3c3ccc(O)cc3)cc2)[C@]12C(=O)Nc1ccc(I)cc12	-0.481 (inactive)	0.0545	1.63 (inactive)	1.39 (inactive)	1.49 (inactive)	0.816 (inactive)	0.361	1.57 (inactive)	1.28 (inactive)	1.61
CC(C)OC(=O)C1=CCC(c2cccc(Cl)c2)O1 (stereo not given)	0.504 (inactive)	-0.142	26 (active)	6.53 (inactive)	0.751 (inactive)	0.296 (inactive)	1.8	-3.89 (inactive)	-2.1 (inactive)	-4.96
C=C(COC)C(=O)CC[C@@H](OC(=O)c1ccccc1-c1ccccc1C(=O)O)c1ccc(CO)o1	-0.448 (inactive)	-0.0032	0.508 (inactive)	0.802 (inactive)	-2.11 (inactive)	0.698 (inactive)	-1	-3.41 (inactive)	-1.58 (inactive)	-3.07
CN(C)CCCC[C@@H]1NC(=O)[C@@H]2C[C@H](C(=O)NCCCCCN)[C@H](c3ccc(O)cc3)N2C1=O	0.195 (inactive)	-0.056	-0.327 (inactive)	0.0694 (inactive)	0.494 (inactive)	-0.0676 (inactive)	-0.431	-0.487 (inactive)	-0.159 (inactive)	0.701
[N-]=[N+]=Nc1ccccc1[C@@H]1OC(c2ccc(OCCCO)cc2)=N[C@]1(CCS(=O)(=O)c1ccccc1)C(=O)O	0.604 (inactive)	0.568	28.8 (active)	24.4 (active)	0.971 (inactive)	4.63 (inactive)	-0.067	-2.5 (inactive)	-0.0168 (inactive)	0.778
O=C1C[C@@](C(=O)O)(c2ccc([N+](=O)[O-])cc2)[C@@H](c2ccc(CO)cc2I)N1CC12CC3CC(CC(C3)C1)C2	-0.455 (inactive)	0.271	27.4 (active)	22.3 (active)	3.79 (inactive)	2.73 (inactive)	-0.429	1.11 (inactive)	-0.681 (inactive)	1.72
C=C(/C(=C/C[C@@H](OC(C)=O)c1ccc(CO)o1)c1cnc2ccccc2c1)C(C)C	0.727 (inactive)	-0.147	4.83 (inactive)	1.28 (inactive)	1.74 (inactive)	0.332 (inactive)	1.04	0.334 (inactive)	-1.99 (inactive)	-0.957
